# From PMC7862700, “An all-to-all approach to the identification of sequence-specific readers for epigenetic DNA modifications on cytosine”
# Columns and labels:
# Experiment in all cases: DAPPL (digital affinity profiling via proximity ligation, sequencing); 10 mM Tris-HCl pH 7.5, 50 mM NaCl, 1 mM DTT, 4% glycerol, room temperature, 30 min; GST-TFs on glutathione beads, 16-mer random dsDNA library, 0.1% formaldehyde crosslink after washing; high values mean tight binding
# Conditions in all cases: protein: recombinant; tags: N-terminal GST; dsDNA, one strand shown
# FLI1 = target: T1, FLI1 (Homo sapiens, UniProt Q01543 1-452)
# T1 sequence: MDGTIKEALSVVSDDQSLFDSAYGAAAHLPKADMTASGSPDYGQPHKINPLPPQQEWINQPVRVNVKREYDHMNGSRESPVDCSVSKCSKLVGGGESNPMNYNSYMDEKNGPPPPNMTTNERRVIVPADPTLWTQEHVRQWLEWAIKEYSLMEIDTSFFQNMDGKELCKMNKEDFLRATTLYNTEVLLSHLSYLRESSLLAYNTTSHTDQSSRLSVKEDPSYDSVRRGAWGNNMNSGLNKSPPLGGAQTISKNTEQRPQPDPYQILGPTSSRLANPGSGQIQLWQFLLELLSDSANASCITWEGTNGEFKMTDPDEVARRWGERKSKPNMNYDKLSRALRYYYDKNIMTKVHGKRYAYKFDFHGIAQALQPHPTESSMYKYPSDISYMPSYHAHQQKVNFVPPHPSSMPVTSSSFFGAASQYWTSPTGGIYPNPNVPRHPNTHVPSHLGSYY
# Procedure, shortened: (§1)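 After expression in yeast as GST fusions, human transcription factors were bound to glutathione beads, DNA-barcoded and mixed with a tag-only sample. The pools were incubated with 200 nmole of a 16-mer random double-stranded DNA library in Tris/NaCl/DTT/glycerol buffer (30 min, room temperature), washed and crosslinked with 0.1% formaldehyde. Proximity ligation with BsaI/T4 ligase ran for 1 h at 37 °C, before PCR amplification and sequencing on an Illumina NextSeq500. Binding signal is a hexamer's read frequency for a factor divided by its frequency for the tag-only sample.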
# ELK1 = target: T2, ELK1 (Homo sapiens, UniProt P19419 1-428)
# T2 sequence: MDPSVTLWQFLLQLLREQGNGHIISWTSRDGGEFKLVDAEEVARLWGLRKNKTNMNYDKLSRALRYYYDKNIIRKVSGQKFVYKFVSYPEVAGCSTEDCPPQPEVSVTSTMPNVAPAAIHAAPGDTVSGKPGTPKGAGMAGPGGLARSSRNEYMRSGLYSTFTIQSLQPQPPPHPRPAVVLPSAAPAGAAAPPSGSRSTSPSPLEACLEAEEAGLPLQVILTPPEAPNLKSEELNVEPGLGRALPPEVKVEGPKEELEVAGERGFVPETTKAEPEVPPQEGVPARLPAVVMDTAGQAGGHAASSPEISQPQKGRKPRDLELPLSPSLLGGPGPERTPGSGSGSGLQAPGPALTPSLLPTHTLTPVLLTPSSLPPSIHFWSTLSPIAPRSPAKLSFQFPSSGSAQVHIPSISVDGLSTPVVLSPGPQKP
# Procedure, shortened: as §1
# GABPA = target: T3, GABPA (Homo sapiens, UniProt Q06546 1-454)
# T3 sequence: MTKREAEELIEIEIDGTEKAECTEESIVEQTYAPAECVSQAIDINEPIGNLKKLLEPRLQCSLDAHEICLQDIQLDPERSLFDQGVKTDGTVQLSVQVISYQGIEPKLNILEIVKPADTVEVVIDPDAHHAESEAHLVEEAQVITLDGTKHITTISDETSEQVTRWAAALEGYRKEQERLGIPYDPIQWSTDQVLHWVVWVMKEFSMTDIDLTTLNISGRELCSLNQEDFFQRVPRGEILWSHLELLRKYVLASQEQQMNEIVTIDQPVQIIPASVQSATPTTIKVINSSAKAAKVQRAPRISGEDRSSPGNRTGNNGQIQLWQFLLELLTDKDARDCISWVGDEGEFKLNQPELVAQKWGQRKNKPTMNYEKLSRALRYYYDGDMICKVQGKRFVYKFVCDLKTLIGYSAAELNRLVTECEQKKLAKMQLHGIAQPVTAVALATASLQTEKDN
# Procedure, shortened: as §1
# ERG = target: T4, ERG (Homo sapiens, UniProt P11308 1-479)
# T4 sequence: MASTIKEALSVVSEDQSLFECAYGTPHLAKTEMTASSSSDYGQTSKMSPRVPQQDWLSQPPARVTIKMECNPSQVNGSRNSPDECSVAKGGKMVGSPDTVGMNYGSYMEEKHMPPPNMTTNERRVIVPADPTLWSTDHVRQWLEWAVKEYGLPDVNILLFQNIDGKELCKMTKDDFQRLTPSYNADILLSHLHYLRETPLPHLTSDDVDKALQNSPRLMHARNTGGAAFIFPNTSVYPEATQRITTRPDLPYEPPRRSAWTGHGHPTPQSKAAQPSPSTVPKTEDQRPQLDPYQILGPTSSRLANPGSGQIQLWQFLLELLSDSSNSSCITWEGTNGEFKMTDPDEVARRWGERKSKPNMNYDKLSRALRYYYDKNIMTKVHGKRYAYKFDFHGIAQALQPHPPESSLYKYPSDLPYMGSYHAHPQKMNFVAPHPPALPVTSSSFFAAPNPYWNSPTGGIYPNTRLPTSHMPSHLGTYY
# Procedure, shortened: as §1
# ELF1 = ELF1 (Homo sapiens, UniProt P32519 1-619)
# Chain of ELF1 (P32519 whole entry): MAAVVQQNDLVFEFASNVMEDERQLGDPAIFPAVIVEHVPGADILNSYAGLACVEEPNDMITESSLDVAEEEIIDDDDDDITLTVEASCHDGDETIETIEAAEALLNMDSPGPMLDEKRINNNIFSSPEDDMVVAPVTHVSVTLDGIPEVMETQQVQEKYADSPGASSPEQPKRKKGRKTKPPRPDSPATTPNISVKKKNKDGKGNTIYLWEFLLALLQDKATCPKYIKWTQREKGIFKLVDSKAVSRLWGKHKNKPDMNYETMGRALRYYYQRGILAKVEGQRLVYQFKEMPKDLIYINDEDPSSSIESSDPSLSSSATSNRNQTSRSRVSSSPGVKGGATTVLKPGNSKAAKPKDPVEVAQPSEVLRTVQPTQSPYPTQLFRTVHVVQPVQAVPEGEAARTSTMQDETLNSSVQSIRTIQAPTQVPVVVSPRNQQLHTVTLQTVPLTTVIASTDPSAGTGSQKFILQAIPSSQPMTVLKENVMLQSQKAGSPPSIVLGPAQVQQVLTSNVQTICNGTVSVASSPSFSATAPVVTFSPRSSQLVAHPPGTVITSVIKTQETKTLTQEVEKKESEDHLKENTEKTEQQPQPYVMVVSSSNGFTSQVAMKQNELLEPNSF
# Procedure, shortened: as §1
# EHF = target: T5, EHF (Homo sapiens, UniProt Q9NZC4 1-300)
# T5 sequence: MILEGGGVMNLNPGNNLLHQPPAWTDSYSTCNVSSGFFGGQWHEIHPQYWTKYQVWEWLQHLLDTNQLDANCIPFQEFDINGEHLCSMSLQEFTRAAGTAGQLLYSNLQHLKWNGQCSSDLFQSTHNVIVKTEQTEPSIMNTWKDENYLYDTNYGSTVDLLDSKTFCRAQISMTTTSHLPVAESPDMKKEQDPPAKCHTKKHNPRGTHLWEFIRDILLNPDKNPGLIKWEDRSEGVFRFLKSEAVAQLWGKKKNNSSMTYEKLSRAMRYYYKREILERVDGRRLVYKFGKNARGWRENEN
# Procedure, shortened: as §1
# SPI1 = SPI1 (Homo sapiens, UniProt P17947 1-270)
# Procedure, shortened: as §1
# SPIB = SPIB (Homo sapiens, UniProt Q01892 1-262)
# Chain of SPIB (Q01892 whole entry): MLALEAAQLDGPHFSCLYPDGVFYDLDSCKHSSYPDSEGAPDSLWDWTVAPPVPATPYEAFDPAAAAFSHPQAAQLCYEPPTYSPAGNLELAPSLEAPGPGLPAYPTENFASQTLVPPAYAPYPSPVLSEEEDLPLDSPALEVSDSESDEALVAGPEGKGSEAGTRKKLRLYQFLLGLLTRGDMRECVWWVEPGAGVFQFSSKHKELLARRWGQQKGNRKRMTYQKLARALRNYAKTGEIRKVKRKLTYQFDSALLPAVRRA
# Procedure, shortened: as §1
# ELK3 = target: T6, ELK3 (Homo sapiens, UniProt P41970 1-407)
# T6 sequence: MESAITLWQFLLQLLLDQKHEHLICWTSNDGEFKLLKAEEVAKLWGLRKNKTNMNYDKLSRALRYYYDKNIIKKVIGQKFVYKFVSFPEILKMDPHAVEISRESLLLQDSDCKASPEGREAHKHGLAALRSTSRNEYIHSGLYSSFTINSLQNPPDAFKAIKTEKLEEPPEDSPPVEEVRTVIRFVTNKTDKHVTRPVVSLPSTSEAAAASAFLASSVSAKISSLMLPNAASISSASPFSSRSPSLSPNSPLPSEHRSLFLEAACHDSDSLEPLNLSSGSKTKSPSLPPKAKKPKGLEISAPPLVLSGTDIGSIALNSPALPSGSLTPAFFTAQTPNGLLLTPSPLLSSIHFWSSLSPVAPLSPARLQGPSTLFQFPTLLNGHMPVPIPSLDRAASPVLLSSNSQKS
# Procedure, shortened: as §1
sequence,measurement,setting,value
ACCTGG,binding signal,FLI1,"1.25 fold enrichment (6-mer frequency, TF over GST control)"
same,binding signal,ELK1,"1.28 fold enrichment (6-mer frequency, TF over GST control)"
same,binding signal,GABPA,"1.25 fold enrichment (6-mer frequency, TF over GST control)"
same,binding signal,ERG,"1.25 fold enrichment (6-mer frequency, TF over GST control)"
same,binding signal,ELF1,"1.25 fold enrichment (6-mer frequency, TF over GST control)"
same,binding signal,EHF,"1.22 fold enrichment (6-mer frequency, TF over GST control)"
same,binding signal,SPI1,"1.2 fold enrichment (6-mer frequency, TF over GST control)"
same,binding signal,SPIB,"1.31 fold enrichment (6-mer frequency, TF over GST control)"
same,binding signal,ELK3,"1.23 fold enrichment (6-mer frequency, TF over GST control)"
